Hits are enriched below; roughly 6.9% of the tested compounds scored in any of these assays.
Giardia killer = Giardia lamblia killing. AID 540267. actives 0.15% (n = 340,000). activity change, % at 7.66 µM, hits read low. Giardia lamblia trophozoite viability; in the data active means activity change below about -80%; inconclusive means between about -30% and that limit;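 further: parasites exposed to compound for two days anaerobically before the ATP read; on the % scale 0 is the no-effect control and ±100 the full control effect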
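Viability, read as ATP luminescence: trophozoites at 100 cells/well, compound added, 48 hrs anaerobic at 37 deg C, then 15-30 min room-temperature development before reading.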
KB-V1 MDR tox = KB-V1 MDR subline cytotoxicity | KB-V1 MDR cells viability, CellTiter-Glo, 72 h | Potency, µM (top dose mostly 46.1 µM), usual class: cytotoxic | actives 3.4% (n = 400,000); further: potency means the concentration at half of the fitted maximal effect; on the % scale 0 is the no-effect control and ±100 the full control effect; nearly all actives have a fitted effect of over 60% in size
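Potencies derive from concentration-effect curves fitted to normalized luminescence (CellTiter-Glo) of KB-V1 cells treated for 72 h at 37 degrees C in phenol-red-free DMEM containing 10% FBS.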
S-ASM inh = inhibitors of human secretory acid sphingomyelinase; P17405; placental ASM, HMU-PC fluorogenic substrate, 60 min; Potency, µM (doses to about 57.5 µM), without a hit: top-dose activity change, negative = inhibition, most hits filed as inhibitors; actives 0.006% (n = 340,000); AID 504937; further: potency means the concentration at half of the fitted maximal effect
Target sequence (P17405 47-631 limits assumed): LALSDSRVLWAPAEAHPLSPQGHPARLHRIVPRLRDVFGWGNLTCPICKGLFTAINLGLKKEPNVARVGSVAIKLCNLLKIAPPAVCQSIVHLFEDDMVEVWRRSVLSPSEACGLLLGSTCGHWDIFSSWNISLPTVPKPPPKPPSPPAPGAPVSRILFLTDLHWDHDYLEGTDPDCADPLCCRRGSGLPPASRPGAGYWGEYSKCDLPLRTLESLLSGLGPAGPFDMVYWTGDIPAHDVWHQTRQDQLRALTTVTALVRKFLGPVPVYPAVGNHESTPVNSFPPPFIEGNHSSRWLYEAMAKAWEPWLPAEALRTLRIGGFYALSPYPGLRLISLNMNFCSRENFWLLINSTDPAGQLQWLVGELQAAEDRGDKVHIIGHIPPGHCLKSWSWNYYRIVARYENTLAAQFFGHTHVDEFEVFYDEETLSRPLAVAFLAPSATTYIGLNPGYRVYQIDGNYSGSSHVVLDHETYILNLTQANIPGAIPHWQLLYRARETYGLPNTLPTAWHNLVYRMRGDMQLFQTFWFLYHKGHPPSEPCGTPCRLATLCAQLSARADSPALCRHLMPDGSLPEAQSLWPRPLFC
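Human placenta-derived ASM enzyme was preincubated with compound for 10 minutes at room temperature, then given fluorogenic substrate HMU-PC0 (9 uM final) for 60 minutes at 37 °C; a pH 10 stop preceded fluorescence reading at Ex 386/Em 447 nm.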
SW480 rereplic = DNA re-replication induction in SW480 cells. SW480 DNA re-replication, Hoechst DNA content imaging, 48 h. Potency, µM (series often up to 46.1 µM), inactives show at the top dose re-replication activation, hits mostly activators. actives 1.8% (n = 340,000); further: potency means the concentration at half of the fitted maximal effect; % of control where 0% means no effect; nearly all actives have a fitted effect of over 55% in size
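First, 250 cells per well were seeded. Next, compound or vehicle (23 nL) was pinned in, plates sat 48 hr at 37 C. Finally Hoechst was added for 40 min before fluorescence scanning.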
MCF10A rerep = induces DNA re-replication in MCF 10a normal breast cells | MCF 10A DNA re-replication, Hoechst nuclear intensity, 48 h | Potency, µM (titrated, usually from 46.1 µM), without a hit: at the highest dose activity, positive = re-replication, most hits filed as activators | actives 2.9% (n = 350,000) | AID 624296; further: potency means the concentration at half of the fitted maximal effect; % of control where 0% means no effect; nearly all actives have a fitted effect of over 50% in size
KB-3-1 tox = KB-3-1 parental cell cytotoxicity; AID 1347075; KB-3-1 viability, CellTiter-Glo ATP luminescence, 72 h; actives 1.4% (n = 400,000); Potency, µM (highest dose often 46.1 µM), actives largely listed as cytotoxic; further: potency means the concentration at half of the fitted maximal effect; on the % scale 0 is the no-effect control and ±100 the full control effect; nearly all actives have a fitted effect of over 60% in size
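72 h, 37 °C compound treatment of KB-3-1 parental cells; CellTiter-Glo added, 10 min, luminescence read. Data corrected against DMSO-only plates and normalized before curve fitting.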
* = called active by the depositor; i = inactive; ? = inconclusive; . = no result given; ! = a repeat was not active; [ ] = another dose, or the depositor's remark. Unless noted, the call rests on the fitted dose curve; in most records, active means well fitted curve in the direction sought with a large enough effect; inconclusive means small, poorly fitted or top-dose-only effect, or another doubt; inactive means no such curve, though single readings can be large; an effect the other way counts as inactive or inconclusive.

SMILES	Giardia killer	KB-V1 MDR tox	S-ASM inh	SW480 rereplic	MCF10A rerep	KB-3-1 tox
O=C(COC(=O)c1ccccc1Cc1ccccc1)Nc1ccc(SC(F)F)cc1	-24	?	1%	?	26µM*	i
CN1/C(=C\C(=O)c2cccnc2)Sc2ccccc21	-11	?	175%	7.3µM*	28%	i
O=S(=O)(c1ccc(Cl)cc1)c1nc(-c2cccc(Br)c2)oc1NCc1ccccc1	.	16µM*	.	.	.	?
Cc1ccc(-n2ncc3c(NCCCc4ccccc4)ncnc32)cc1	.	i	.	.	.	i
Oc1cccc(C2c3[nH]c4ccccc4c3CCN2Cc2ccc3c(c2)CCO3)c1 (configuration not stated)	-13	18µM*	-3%	?	16µM*	21µM*
O=C(O)c1c(-c2ccc(Cl)cc2)cn2ccccc12	-10	i	360%	18µM*	?	i
CCOC(=O)/C(C#N)=C1/C=CN(Cc2ccccc2)C=N1	-12	13µM*	-1%	0%	12%	i
Cc1cc(C)n(-c2nnc(SCC(=O)NC3CCCC3)c3ccccc23)n1	-3	i	-1%	1%	0%	i
Cc1cc(C)cc(NS(=O)(=O)c2ccc3c(c2)c(=O)n(C)c(=O)n3C)c1	7	?	-5%	-6%	-3%	8.2µM*
COCCN(C(=O)COC(=O)c1sccc1C)c1c(N)n(Cc2ccccc2)c(=O)[nH]c1=O	-27	i	2%	-1%	-3%	i
COc1ccccc1C(=O)n1nc(-c2ccccc2)nc1NCc1ccc(Cl)cc1	.	15µM*	.	.	.	?
Cc1ccc2nc(SCC(=O)c3ccccc3)nc(=O)n2c1	6	i	7%	1.8µM*	1%	i
Cc1cccc(N2CCN(C(=O)Cn3cnc4sc(C)c(S(=O)(=O)N5CCN(c6ncccn6)CC5)c4c3=O)CC2C)c1 (configuration not stated)	.	?	.	.	.	i
CCCNC(=O)c1ccc2c(=O)c(O)c(-c3cccc(Br)c3)[nH]c2c1	1	i	26%	-19%[9.22 µM]	-34%	12µM*
Cc1cc(C)cc(NC(=O)CCc2nnc3n(C)c(=O)c4sccc4n23)c1	.	i	.	.	.	i
Cc1ccccc1CNC(=O)C(=O)NCCC1CCCCN1S(=O)(=O)c1ccccc1 (configuration not stated)	-22	6.5µM*	1%	0%	15%	?
COc1ccc(/C=C/c2onc(C)c2S(=O)(=O)N2CCC(C(=O)N3CCC(C)CC3)CC2)cc1	-2	i	15%	16%	?	21µM*!
Cc1ccc(N(Cc2ccccc2)C(=O)c2cccc(F)c2)cc1	-4	i	3%	7%	0%	i
Oc1cccc(C2c3[nH]c4ccccc4c3CCN2Cc2ccoc2)c1 (configuration not stated)	-1	i	3%	-10%	19%	i
Cc1ccc(-c2nc3ccc(Br)cn3c2Cc2cccc(F)c2)cc1	.	?	.	.	.	i
C(=C\c1ccccc1)/C=N/Nc1nc2ccccc2[nH]1	-2	i	-4%	?	4.6µM*	15µM*
CCOC(=O)c1c(NC(=O)c2ccc(S(=O)(=O)N3CCC(C)CC3)cc2)sc2c1CCN(CC)C2	.	i	.	.	.	i
CCCCC1(COC(=O)CCC(=O)O)C(=O)N(c2ccccc2)N(c2ccccc2)C1=O	-19	i	-2%	0%	10%	i
O=C(COC(=O)c1cc([N+](=O)[O-])ccc1N1CCOCC1)c1ccc(F)cc1	23	i	-4%	4%	0%	i
CCN(C(=O)COC(=O)CNC(=O)c1ccc2ccccc2c1)C1CCS(=O)(=O)C1 (configuration not stated)	1	i	1%	-35%	5.8µM*	i
SMILES	Giardia killer	KB-V1 MDR tox	S-ASM inh	SW480 rereplic	MCF10A rerep	KB-3-1 tox
CC(C)N(CCCNC(=O)c1ccc(CS(=O)(=O)c2c(Cl)cccc2Cl)o1)Cc1ccccc1	-17	i	-1%	-8%	4%	i
COc1ccc(-n2ncc3c(NCc4ccco4)ncnc32)cc1	-20	21µM*	1%	-4%	5%	i
Cc1ccc(CCNC(=O)c2cc3c(=O)n(C)c4ccccc4c3n2C)cc1	.	i	.	.	.	i
COc1ccc(CNC(=O)c2ccc(CS(=O)(=O)Cc3ccccc3F)o2)cc1	-5	?	2%	-26%	0%	i
O=C(Nc1cccc(Cl)c1)N(Cc1nc2ccccc2c(=O)[nH]1)Cc1cccs1	2	16µM*	-16%	-4%	4%	i
CCn1c(=O)c(C(=O)Nc2ncccc2C)c(O)c2ccccc21	-14	4.6µM*	0%	24%	16%	?
CCOC(=O)C1=C(CN(C)Cc2ccccc2)NC(=O)NC1c1ccc(OC(C)C)cc1 (configuration not stated)	.	i	.	.	.	i
Clc1ccc(CSc2ccc(-c3cccnc3)nn2)cc1	-6	?	-1%	13%	12%	i
COc1cccc(-n2c(C)cc(/C=C3/C(=N)N4C(=NC3=O)SN=C4S(C)(=O)=O)c2C)c1	-12	i	82%	5%	16µM*	i
O=c1cc(O)c2c(=O)n(-c3ccccc3)c3c(c2o1)CCCCCC3	-13	5.2µM*	4%	2%	?	i
COc1ccccc1CCNC(=O)Cc1ccc(NC(=O)N2CCSc3ncccc32)cc1	.	i	.	.	.	i
CCCCC(=O)N(C)c1c(CC)nc2c(OCCC)cccn12	.	i	.	.	.	i
CCn1c(-c2cc(OC)c(OC)c(OC)c2)n[nH]c1=S	-5	10µM*	-1%	4%	-7%	i
CCOC(=O)COc1ccc2c(C#N)c3ccccn3c2c1	-20	i	336%	?	21µM*	i
Cc1ccccc1-c1nc(SCC(=O)NCc2ccc(F)cc2)c2c(=O)n(C)c(=O)n(C)c2n1	.	i	.	.	.	i

Screens deposited in PubChem BioAssay by National Center for Advancing Translational Sciences (NCATS).
